FXIIa inh mix – inhibitors of human coagulation factor XIIa, pooled mixtures; P00748; purified FXIIa, fluorogenic substrate; inhibition, % at 5 µM; 0.2% of 62,000 active;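 note: 0% = enzyme without compound and 100% = no enzyme blank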
Candida biofilm – kills Candida albicans biofilms | AID 834 | inhibition, % at 6 µM | C. albicans biofilm + clotrimazole, Alamar Blue | 0.14% of 85,000 active;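 active = inhibition above 20%; inactive = inhibition below 20%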;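 note: preformed 24 hr biofilms exposed to compound for 48 hr; 0% = biofilm without compound and 100% = blank killed by clotrimazole plus chlorhexidine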
HePTP inh – human HePTP phosphatase inhibition. AID 521. recombinant HePTP phosphatase activity, OD absorbance. P35236. inhibition, % at 20 µM. 0.64% of 110,000 active; in the data active = inhibition above about 50%;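 note: plate controls were vehicle for no effect and reference inhibitor for full effect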
FXIa mix inh – factor XIa (human) inhibition, mixture screen; P03951; purified FXIa, fluorogenic substrate, pooled mixtures; inhibition, % at 5 µM; 0.19% of 62,000 active; AID 680;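 note: each value is inhibition by a whole ten-compound pool holding the compound; 0% = enzyme with no mixture and 100% = wells lacking enzyme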
Target sequence (P03951 19-387 limits assumed): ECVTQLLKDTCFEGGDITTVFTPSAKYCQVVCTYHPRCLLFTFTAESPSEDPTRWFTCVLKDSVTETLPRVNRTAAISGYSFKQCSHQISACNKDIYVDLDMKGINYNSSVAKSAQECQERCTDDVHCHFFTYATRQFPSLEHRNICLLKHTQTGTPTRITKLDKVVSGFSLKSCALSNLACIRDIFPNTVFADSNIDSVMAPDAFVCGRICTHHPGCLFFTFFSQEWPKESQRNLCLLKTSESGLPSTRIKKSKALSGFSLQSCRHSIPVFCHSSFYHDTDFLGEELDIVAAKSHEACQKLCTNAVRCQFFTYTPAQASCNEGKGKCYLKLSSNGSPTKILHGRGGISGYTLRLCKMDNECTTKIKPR
Target sequence (P03951 388-625 limits assumed): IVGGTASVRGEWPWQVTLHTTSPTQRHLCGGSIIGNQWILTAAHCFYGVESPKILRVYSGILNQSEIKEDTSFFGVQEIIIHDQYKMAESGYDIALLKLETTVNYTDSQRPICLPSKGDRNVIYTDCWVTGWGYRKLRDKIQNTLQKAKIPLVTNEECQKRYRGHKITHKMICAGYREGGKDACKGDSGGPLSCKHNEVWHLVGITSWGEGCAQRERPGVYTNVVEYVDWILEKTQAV
TNAP act mid DEA – activates human TNAP at intermediate phosphate acceptor concentration | P05186 | purified TNAP, CDP-star luminescence, 100 mM DEA, 30 min; active compounds read high; scale: 0 levamisole-inhibited, 1 vehicle-only enzyme | activation factor at 20 µM | 64,000 tested, under 10 active | AID 813;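 active = activation factor of at least 2 at 20 µM, relative to controls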
D1 mod – D1 dopamine receptor (human) allosteric modulation; HEK293 D1, CRE-luciferase, dopamine EC30 potentiation; actives deviate in either direction; B-score at 10 µM; AID 641; 5.9% of 58,000 active; P21728;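 active = luminescence count or its row- and column-corrected plate score outside the 99.7% band of the plate's sample wells, on either side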
An asterisk follows results filed as active; / = no result shown; ! = repeats disagree. Many of the other results were omitted from the sample, so hits are more common in it than they were. Cut-off read from the data, not from the text of the source, unless noted: active = inhibition above about 20% (passing the limit was not always enough); inactive = the rest.

SMILES	FXIIa inh mix	Candida biofilm	HePTP inh	FXIa mix inh	TNAP act mid DEA	D1 mod
Cc1c(C)c(COCc2c(C)c(C)c(C=O)c(C)c2C)c(C)c(C)c1C=O	/	/	10	/	/	/
CN(c1ccccc1)S(=O)(=O)c1cc(C(=O)N2CCN(c3ccccn3)CC2)ccc1Cl	2	8	1	-9	0.9	-3.3*
O=C(O)c1cccc2c1NC(c1cccc3ccccc13)C1CC=CC21 (stereo unspecified)	/	/	102*	/	/	/
CC(C)(C)NCCOc1ccc(Cl)cc1Cl	/	/	8	/	/	/
COC(=O)c1c(NC(=O)c2ccc(C)o2)sc2c1CCCCC2	6	2	-2	-18	0.9	0.32
CCC(C(=O)Nc1ccc(OC)cc1OC)c1ccccc1 (stereo unspecified)	/	/	104*	/	/	/
COCCn1c(NCc2ccc(C)cc2)nc2c1c(=O)[nH]c(=O)n2C	2	9	2	0	0.9	-3.3*
Cn1c(CNc2ccc(O)cc2)nc2ccccc21	/	/	-5	/	/	/
C[C@]12C=CC(=O)C=C1CC[C@H]1[C@@H]3C[C@@H](O)[C@](O)(C(=O)CO)[C@@]3(C)C[C@H](O)[C@@]12F	8	/	3	1	0.9	-6.4*
COc1ccccc1/C=N\N1CCN(c2ccccc2OC)CC1	/	/	5	/	/	/
Cn1c(O)c(N=Nc2ccccn2)c2ccccc21	/	/	-1	/	/	/
FC(F)(F)c1ccc2nnc(-c3cccc(OCc4ccccc4)c3)n2c1	/	/	101*	/	/	/
COc1ccc(OC)c(C2C(C(=O)/C=C/c3ccccc3)=C(O)C(=O)N2CCCCCC(=O)O)c1 (stereo unspecified)	/	/	78*	/	/	/
C=CCc1cccc2cc(C(=O)Nc3ccc(OCC)cc3)c(=O)oc12	/	/	9	/	/	/
CC(C)n1nc(C(=O)OCC(=O)c2c[nH]c3ccccc23)c2ccccc2c1=O	/	-3	/	/	/	/
CCOC(=O)c1[nH]cnc1C(=O)Nc1ccc(Br)cc1	/	/	4	/	/	/
C=CCNc1ncnc2c1cnn2-c1ccc(C)cc1C	6	11	6	5	1	-1.3
OCCn1c(-c2ccc3c(c2)OCO3)csc1=Nc1ccccc1	8	7	12	1	0.9	-3.4*
CCOc1ccc(/C=N\NC(=O)C2CC(=O)N(c3ccc(Br)cc3)C2)cc1 (stereo unspecified)	/	/	7	/	/	/
COc1ccc(CC(=O)Nc2ccccc2F)cc1OC	/	/	8	/	/	/
O=S(=O)(Nc1nc2ccccc2nc1NCc1ccco1)c1ccc(Cl)cc1	2	4	7	-10	0.8	-3.5*
O=c1c2c(nc3cc(-c4ccc(F)cc4)[nH]n13)CCCC2	-23	4	5	1	0.9	-5.3*
CC(=O)N1CCN(c2ccc(NC(=O)c3ccc(C)cc3)cc2)CC1	/	-3	/	/	/	/
COc1ccc(OCc2nnc3n2N=C(c2ccc(C)cc2)CS3)cc1	1	14	-2	7	0.9	1.5
Cc1ccc(NC(=O)Cn2c(=O)n(Cc3ccco3)c(=N)c3c4c(sc32)COC(C)(C)C4)cc1	4	6	9	10	1	/
SMILES	FXIIa inh mix	Candida biofilm	HePTP inh	FXIa mix inh	TNAP act mid DEA	D1 mod
Cc1cc(OCC(=O)Nc2ccc(S(=O)(=O)N3CCN(C)CC3)cc2)ccc1Cl	/	-3	/	/	/	/
COCCCNS(=O)(=O)c1ccc(OC)cc1	/	/	98*	/	/	/
CC(C)(C)c1cc(C(=O)N/N=C/c2ccc(F)cc2)n[nH]1	/	/	-8	/	/	/
CCc1ccccc1S(=O)(=O)Cc1ccc(C(=O)N2CCN(c3ccccc3OC)CC2)o1	-17	1	2	9	0.9	-2.4*
CCOC(=O)N1CCC(N2Cc3cccc(C(=O)NCc4ccc(OC)cc4)c3C2=O)CC1	4	7	9	17	1	2.9
CCNC(=O)CC1S/C(=N\N=C\c2ccco2)NC1=O (stereo unspecified)	/	/	4	/	/	/
CCCN1C=CC(=C2C(=O)c3ccccc3C2=O)C=C1	-6	3	6	-3	0.8	-5.7*
Cc1ccc(-c2nn3c(C)nnc3s2)cc1NC(=O)c1ccc(OC(C)C)cc1	2	7	-9	22*	1	-0.055
Cn1c(=O)[nH]c(=O)c2c1nc(N1CCCCCC1)n2Cc1cccc2ccccc12	0	3	-4	2	1	/
C/C(=N\N1C(=O)CN(Cc2ccccc2)C1c1ccc(Br)cc1)c1ccccc1 (stereo unspecified)	/	/	-14	/	/	/
Cc1nn(-c2ccc(F)cc2F)c2c1-c1nc(N3CCCC3)ncc1CC2	2	1	10	6	1	-5.9*
CCC1CCc2c(sc(NC(=O)c3ccccc3[N+](=O)[O-])c2C(=O)OC)C1 (stereo unspecified)	/	/	-8	/	/	/
CCOc1ccccc1NC(=O)Cn1nnc(C(=O)Nc2ccc(C)cc2)c1N	-14	10	3	1	0.9	-5.3*
O=C1c2cccnc2C(Nc2ccc(S(=O)(=O)N3CCCCC3)cc2)N1Cc1ccccc1 (stereo unspecified)	4	6	2	8	0.9	-1.4*
O=c1oc2cc([N+](=O)[O-])ccc2nc1/C=C(\O)c1cccs1	/	/	76*	/	/	/
